Test results as given in PubChem BioAssay.
Calls of active or inactive are those of the source.

Key:
[1] = compound effects on lung adenocarcinoma cell viability – A549, calcein-AM fluorescence, 48 h, basal, profiling panel (AID 1162); details: higher = more signal
[2] = compound effects on differentiated 3T3-L1 adipocyte viability – cell-based, 3T3-L1 adipocytes, calcein-AM fluorescence, 48 h, basal, profiling panel (AID 1163); details: 3T3-L1 adipocytes viability, higher = more signal
[3] = compound effects on hepatocellular carcinoma cell viability – HepG2, calcein-AM fluorescence, 48 h, basal, profiling panel (AID 1164); details: higher = more signal
[4] = compound effects on multiple myeloma cell viability – MM1S, calcein-AM fluorescence, 48 h, basal, profiling panel (AID 1165); details: higher = more signal;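 note: viability of MM1S multiple myeloma cells under basal unstimulated conditions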
[5] = calcein-AM signal in unstimulated myeloma cells – cell-based, calcein-AM fluorescence, 48 h, PK04 Diversity Set, profiling panel (AID 1166); details: RPMI8226 myeloma viability, higher = more signal;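 note: cells grown under basal conditions without added stimulus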
[6] = JC-1 mitochondrial signal, unstimulated HepG2 cells – cell-based, JC-1 fluorescence, 24 h, 100 nL compound, profiling panel (AID 1167); details: HepG2 mitochondrial potential, higher = more signal
[7] = JC-1 mitochondrial signal, unstimulated adipocytes – cell-based, JC-1 fluorescence, 3T3-L1 adipocytes, 24 h, 100 nL compound, profiling panel (AID 1168); details: JC-1 mitochondrial fluorescence, higher = more signal, called active from +8 up or from −8 down
[8] = JC-1 mitochondrial signal, unstimulated myeloma cells – cell-based, JC-1 fluorescence, RPMI8226, 24 h, 100 nL compound, profiling panel (AID 1169); details: JC-1 mitochondrial potential fluorescence, higher = more signal
[9] = JC-1 mitochondrial signal, unstimulated MM1S myeloma – cell-based, JC-1 fluorescence, 24 h, 100 nL compound, profiling panel (AID 1170); details: MM1S mitochondrial potential, higher = more signal
[10] = resazurin metabolic signal in A549 cells – cell-based, resazurin fluorescence, 24 h, PK04 Diversity Set, profiling panel (AID 1171); details: A549 viability, higher = more signal, called active from +8 up or from −8 down
Note: test concentration not given here.

Compound	z-score [1]	z-score [2]	z-score [3]	z-score [4]	z-score [5]	z-score [6]	z-score [7]	z-score [8]	z-score [9]	z-score [10]
COc1ccc([Si](C)(C)[C@H]2[C@H](CC(=O)N3CCC[C@H]3CO)O[C@@]3(C(=O)N(Cc4ccc(N5C(=O)c6cccc7cccc5c67)cc4)c4ccccc43)[C@@H]2C)cc1	-0.706	0.867	-0.154	-2.87	-4.2	2.16	1.44 (inactive)	-1.1	0.28	-1.28 (inactive)
COC(=O)c1c(CC[C@@H](CO)NC(=O)N[C@@H](C)Cn2cc(C3(O)CCCC3)nn2)oc(C(C)=O)c1C(=O)OC	0.329	1.45	-0.299	-2.1	-0.371	-0.428	1.04 (inactive)	-0.357	0.932	-0.514 (inactive)
O=C1O[C@H](c2ccccc2)[C@H](c2ccccc2)N2[C@H]1[C@@H](C(=O)NC[C@H](O)c1ccccc1)[C@]1(C(=O)Nc3ccccc31)[C@H]2c1ccccc1OCCO	-1.78	0.559	-5.16	-3.38	-4.61	-2.92	2.95 (inactive)	-1.15	-2.19	-3.12 (inactive)
COCCCNC(=O)[C@]1(CCS(=O)(=O)c2ccccc2)N=C(c2ccc(OCCCO)cc2)O[C@@H]1c1ccccc1	1.73	0.151	0.9	-0.223	-0.7	2.64	0.0968 (inactive)	-0.74	-0.801	-0.243 (inactive)
O=C(NCc1ccccc1)[C@]1(Cc2ccccc2)N=C(c2ccc(OCCCO)cc2)O[C@@H]1c1ccccc1	-2.44	0.709	-1.83	-2.57	-4.2	0.683	0.145 (inactive)	-1.21	-1.24	0.0976 (inactive)
CN1C(=O)C2C=CC(C(O)COCc3ccccc3)N(Nc3ccccc3)C2C1=O (stereo not given)	-0.115	-1.24	-0.465	0.225	0.192	-1.05	0.0756 (inactive)	-0.0145	-0.178	0.105 (inactive)
O=C1O[C@@H](c2ccccc2)[C@@H](c2ccccc2)N2[C@@H](c3ccc(O)cc3)[C@]3(C(=O)Nc4ccc(C#CC5(O)CCCCCC5)cc43)[C@@H](C(=O)N3CCN(c4ncccn4)CC3)[C@H]12	-0.415	0.292	-0.458	-0.0835	-0.813	-0.512	-0.68 (inactive)	-1.05	-0.203	0.533 (inactive)
COC(=O)[C@@]1(Cc2ccccc2)[C@H]2c3cc(C(=O)N(C)C)n(Cc4ccc(O)c(OC)c4)c3C[C@H]2CN1C(=O)c1ccccc1	-0.927	1.68	0.0419	-0.494	-1.26	2.19	-0.485 (inactive)	-0.671	-1.47	0.349 (inactive)
C=CCOC(=O)[C@@H]1[C@H]2C(=O)O[C@H](c3ccccc3)[C@H](c3ccccc3)N2[C@H](c2ccc(OCCOC(=O)[C@H]3C[C@H]4C(=O)N[C@@H](Cc5ccccc5)C(=O)N4[C@H]3c3cccc(OCCO)c3)cc2)[C@@]12C(=O)Nc1ccc(I)cc12	0.188	-0.282	0.921	-3.18	-0.493	0.244	0.473 (inactive)	-0.903	-1.57	0.535 (inactive)
COC(=O)[C@@]1(Cc2ccc(OC)cc2)[C@H]2c3cc(C(=O)N(C)C)n(CCF)c3C[C@H]2CN1C(=O)c1ccccc1	-0.444	-0.228	-0.0897	0.841	-0.111	1.49	0.454 (inactive)	-0.339	-1.55	-0.391 (inactive)
CC(C)N1C(=O)c2ccccc2[C@](C)(C(=O)O)[C@@H]1c1ccc(CO)cc1	-0.786	0.0073	-0.876	0.0364	0.0868	0.0703	0.597 (inactive)	0.663	-0.188	0.069 (inactive)
O=C1c2ccccc2C(=O)C2CC([C@H]3Oc4ccccc4S(=O)(=O)N4CCC[C@@H]34)=CCC12 (stereo not given in full)	0.242	0.703	1.13	-2.53	-0.0759	0.786	0.0775 (inactive)	-0.667	-0.852	0.178 (inactive)
COc1ccccc1CN1C(=O)c2ccccc2[C@@H](C(=O)NCC(C)C)[C@@H]1c1ccc(CO)cc1	0.467	0.796	0.306	0.869	-2.01	0.962	-1.09 (inactive)	0.398	0.544	-0.624 (inactive)
CC(C)C[C@@H]1NC(=O)[C@@H]2C[C@H](C(=O)NCc3ccc(F)cc3)[C@H](c3ccc(O)cc3)N2C1=O	0.0054	0.305	-1.03	-0.199	-0.214	1.07	0.0421 (inactive)	0.182	0.593	0.149 (inactive)
C=CCNC(=O)[C@@H]1[C@H]2C(=O)O[C@H](c3ccccc3)[C@H](c3ccccc3)N2[C@H](c2ccc(O)cc2)[C@@]12C(=O)Nc1ccc(C#CCCO)cc12	0.47	0.79	-0.168	-0.21	-0.719	-0.931	-0.296 (inactive)	-0.456	-0.388	1.01 (inactive)
COCCCNC(=O)[C@]1(Cc2ccccc2CN=[N+]=[N-])N=C(c2ccc(OCCCO)cc2)O[C@@H]1c1ccccc1CN=[N+]=[N-]	-0.386	0.0035	-0.918	-2.79	-4.22	1.31	-0.907 (inactive)	-1.18	-1.73	-0.241 (inactive)
CN(C)CCCCNC(=O)[C@H]1C[C@H]2C(=O)N[C@@H](CCCC[N+](C)(C)C)C(=O)N2[C@H]1c1cccc(OCCO)c1	-0.532	0.067	-0.491	-0.845	0.54	-1.18	-0.333 (inactive)	-0.674	-0.448	0.0625 (inactive)
CCOC(=O)C[C@H]1[C@H](OC(=O)c2ccccc2-c2ccccc2)[C@@H](NC(=O)c2ccccc2)c2cc(OCCCO)ccc2N1C(=O)Cc1ccc(OC)cc1	1.29	0.182	0.144	-0.128	0.206	1.02	-0.387 (inactive)	-1.04	0.277	0.995 (inactive)
COCCOC(=O)N1C(=O)[C@@]2(c3cc(C#CCC(C(=O)OC)C(=O)OC)ccc31)[C@H](C(=O)N1CCCCCCC1)[C@H]1C(=O)O[C@H](c3ccccc3)[C@H](c3ccccc3)N1[C@@H]2c1ccc(O)cc1	-0.0336	1.25	-0.125	-0.575	-1.39	0.503	1.1 (inactive)	0.439	0.579	0.616 (inactive)
COCCOC(=O)N1C(=O)[C@@]2(c3cc(C#CCC(C(=O)OC)C(=O)OC)ccc31)[C@H](c1ccc(OCCO)cc1)N1[C@H](c3ccccc3)[C@H](c3ccccc3)OC(=O)[C@H]1[C@@H]2C(N)=O	0.462	0.433	0.322	-2.51	-2.67	-0.0777	1.3 (inactive)	-0.72	-0.0535	1.18 (inactive)
CN(C)CCCNC(=O)[C@@]1(Cc2ccccc2I)c2ccccc2C(=O)N(Cc2ccccc2Cl)[C@H]1c1ccc(CO)cc1	-4.22	0.711	-5.11	-3.8	-4.38	-1.9	-0.373 (inactive)	-0.935	-2.3	-6.99 (inactive)
COCCOC(=O)N1C(=O)[C@@]2(c3cc(C#Cc4ccc(OC)cc4)ccc31)[C@H](c1ccc(OCCO)cc1)N1[C@H](c3ccccc3)[C@H](c3ccccc3)OC(=O)[C@H]1[C@@H]2C(N)=O	-0.383	0.806	-0.792	-1.14	-2.7	-0.617	1.98 (inactive)	-0.65	-1.11	-0.588 (inactive)
COc1ccc([Si](C)(C)[C@@H]2[C@@H](CCO)O[C@]3(C(=O)N(Cc4cccc(N5C(=O)COc6ccccc65)c4)c4ccccc43)[C@H]2C)cc1	-2.03	0.574	-4.17	-2.95	-4.16	-0.527	0.351 (inactive)	-1.09	-1.7	-2.6 (inactive)
C[C@]12C(=O)N(CCCCCO)[C@@H]3C(=O)N(c4ccc(Cl)cc4)CC=CC31O[C@@H]1/C=C\CCCOC(=O)C12 (stereo not given in full)	-0.237	0.282	0.209	0.355	-0.376	-0.259	-0.175 (inactive)	0.109	-0.0571	-0.663 (inactive)
O=C1N(CCS(=O)(=O)c2ccccc2)Cc2ccccc2C[C@@]12COC(c1ccc(OCCCO)cc1)=N2	-0.696	0.643	1.13	-2.84	-1.53	-1.08	0.0146 (inactive)	-1.03	-2.13	-3.42 (inactive)
CO[C@H]1O[C@H](CO)[C@@H](OC(=O)Nc2cccc(F)c2)[C@H](OC(=O)Nc2ccc3c(c2)OCO3)[C@H]1OC(=O)Nc1ccc2c(c1)OCO2	-0.598	0.424	-1.86	-1.17	-2.11	-0.216	0.712 (inactive)	-0.313	-0.0179	-1.14 (inactive)
C=C[C@@H](O)[C@H]1CC(c2ccccc2)=NO1	0.721	-3.92	-0.34	0.626	0.353	0.0313	-0.809 (inactive)	0.434	-0.819	0.558 (inactive)
CCCCC(=C=CC[C@H](O)c1ccccc1OCCO)C[C@H](O)c1ccccn1	0.747	-0.547	1.04	0.7	-0.327	0.21	0.589 (inactive)	-0.45	-1.14	0.412 (inactive)
CC(C)C[C@@H]1NC(=O)[C@@]23C(=O)N[C@@H](Cc4ccccc4)C2[C@H](C)[C@@]2(C)O[C@H]2C3/C=C/C/C=C\CNC(=O)[C@@H]2CCCN2C1=O (stereo not given in full)	-0.486	0.0971	-0.809	-0.641	0.219	-0.00843	0.568 (inactive)	0.548	-0.491	-0.023 (inactive)
